This note sets out measurements from PubChem BioAssay (NCATS).

Results filed as inconclusive are left out. The source made the active and inactive calls. The call rests on the fitted dose curve; in most records, active means well fitted cell-killing curve with a large enough effect; inconclusive means small, poorly fitted or top-dose-only effect; inactive means flat fitted curve, though single readings scatter.
Potency means the concentration at half of the fitted maximal effect.

The first assay in a line: qHTS of pediatric cancer cell lines to identify multiple opportunities for drug repurposing: Primary screen for BT-12 cells (AID 1347101). Further: nearly all actives have a fitted effect of over 25% in size.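 On activity change, negative = cytotoxic: plate controls were DMSO for no effect and bortezomib positive control for full effect.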 As to conditions: BT-12 viability, CellTiter-Glo luminescence, 48 h; series mostly up to 57.3 µM; activity change, negative = cytotoxic: at the top concentration. An outline of the steps: (§1)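 Cells (500-1,000/well) rested 5 h, then received compounds for 48 h; metabolically active cells were measured by CellTiter-Glo luminescence. Final concentrations spanned up to 46 µM (MIPE, 11-point) or 0.59 nM-46 µM (NPC, 8-point) in primary screens, 11-point in follow-ups.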
(Quantitative high-throughput screening tests each substance at several concentrations.)
In the case of `CC(C)[C@H]1C(=O)N[C@H](CO)Cc2c[nH]c3cccc(c23)N1C`, the “activity change, negative = cytotoxic” value was -0.432% (inactive).
As for `CC1(C)CC/C(=C/c2ccc(Cl)cc2)C1(O)Cn1cncn1` (stereo not given), the “activity change, negative = cytotoxic” value was -18.1% [at 116 µM] (inactive).
Consider `CCCCOC(=O)c1ccccc1C(=O)OCc1ccccc1`, for which the “activity change, negative = cytotoxic” value is -15.3% [at 116 µM] (inactive).
Still for that read-out and setting: for `Oc1ccc2c3c1O[C@H]1c4[nH]c5c(c4C[C@@]4(O)[C@@H](C2)N(CC2CC2)CC[C@]314)C[C@@]1(O)[C@H]2Cc3ccc(O)c4c3[C@@]1(CCN2CC1CC1)[C@H]5O4` the value was 5.63% (inactive).
For `CO/C=C(/C(=O)OC)c1ccccc1Oc1cc(Oc2ccccc2C#N)ncn1`, the Potency was 8930 nM (active).
For `CC[C@H]1C=CC=CC[C@@H](C)[C@H](O)[C@@](C)(O)C(=O)[C@@H](C)[C@H](O)[C@@H](C)C(=O)[C@@H](C)[C@H](O)[C@@H](C)C=CC(=O)O[C@@H]2[C@@H](C)[C@H](CC1)O[C@]1(CC[C@H](C)[C@H](C[C@@H](C)O)O1)[C@H]2C`, the Potency was 6.1 nM (active).
On to `CCCCCCCCCC(CC)c1ccc(S(=O)(=O)O)cc1` (stereo not given), for which the “activity change, negative = cytotoxic” value was -4.54% [at 116 µM] (inactive).
For `CCC(=O)O[C@@H]1C=C2CCC3C(CCC4(C)C3CC[C@@H]4OC(=O)CC)C2CC1` (stereo not given in full), the “activity change, negative = cytotoxic” value was 1.17% (inactive).
For `CCCCCC[C@H]1C(=O)O[C@H](C)[C@H](NC(=O)c2cccc(NC=O)c2O)C(=O)O[C@@H](C)[C@@H]1OC(=O)CC(C)C`, the Potency was 122 nM (active).
For the compound `CCOP(=O)(OCC)C(C)NC(=O)N(CCCl)N=O` (stereo not given), the “activity change, negative = cytotoxic” value is 14.6% (inactive).
Take `Cc1cc(O)ccc1Cl`: the “activity change, negative = cytotoxic” value is 1.85% (inactive).
Regarding `C#CC1(O)CCC2C3CCC4=CC(=O)CCC4(C)C3CCC21C` (stereo not given), the “activity change, negative = cytotoxic” value is 2.76% (inactive).
Turning to `O=C1C(I)=CC(=C(c2cc(I)c(O)c(I)c2)c2ccccc2C(=O)O)C=C1I`, the “activity change, negative = cytotoxic” value is 7.01% (inactive).
Turning to `CC(=O)Nc1ccc(OC[C@](C)(O)C(=O)Nc2ccc([N+](=O)[O-])c(C(F)(F)F)c2)cc1`, the “activity change, negative = cytotoxic” value was -12.7% (inactive).
Consider `CCN(CC)C(=O)c1ccc(C2=CC3(CCNCC3)Oc3cccc(O)c32)cc1`, for which the “activity change, negative = cytotoxic” value was -8.72% (inactive).
`CC(N[C@H]1C[C@H]1c1ccccc1)c1ccc2c(c1)OCCO2` (stereo not given in full): the “activity change, negative = cytotoxic” value is 7.6% (inactive).
In the case of `COc1ccc(CC2NCCc3cc(OC)c(OC)cc32)cc1OC` (stereo not given), the “activity change, negative = cytotoxic” value is -21.7% (inactive).
Consider `S=C(SSC(=S)N1CCCCC1)N1CCCCC1`, for which the Potency was 38.9 nM (active).

Another assay is described as follows: qHTS of pediatric cancer cell lines to identify multiple opportunities for drug repurposing: Primary screen for Rh18 cells (AID 1347102). Further: nearly all actives have a fitted effect of over 65% in size. On activity change, negative = cytotoxic: on the % scale 0 is the no-effect control and ±100 the full control effect. As to conditions: Rh18 rhabdomyosarcoma viability, CellTiter-Glo luminescence, 48 h; series mostly up to 46 µM; activity change, negative = cytotoxic: at the top concentration. The method, boiled down: as §1
Consider `CCCN1CCO[C@@H]2c3cc(O)ccc3OC[C@@H]21`, for which the “activity change, negative = cytotoxic” value was -13.9% (inactive).
Consider `Cc1c(N)nc([C@H](CC(N)=O)NC[C@@H](N)C(N)=O)nc1C(=O)N[C@H](C(=O)N[C@@H](C)[C@H](O)[C@@H](C)C(=O)N[C@@H](C(=O)NCCc1nc(-c2nc(C(=O)NCCC[S+](C)C)cs2)cs1)[C@@H](C)O)C(O[C@H]1O[C@H](CO)[C@H](O)[C@@H](O)[C@@H]1O[C@H]1O[C@H](CO)[C@@H](O)[C@H](OC(N)=O)[C@H]1O)c1cnc[nH]1` (stereo not given in full), for which the “activity change, negative = cytotoxic” value is -21.6% (inactive).
Take `CC(C)[C@H]1C(=O)N[C@H](CO)Cc2c[nH]c3cccc(c23)N1C`: the “activity change, negative = cytotoxic” value is 12.2% (inactive).
On to `C#C[C@]1(O)C=C[C@@H]2[C@@H]3CCC4=CC(=O)CC[C@@H]4[C@H]3CC[C@@]21CC`, for which the “activity change, negative = cytotoxic” value was 4.37% (inactive).
Regarding `O=C(NCC1CCOCC1)c1cnc(Nc2ccc(Cl)cc2Cl)nc1C(F)(F)F`, the “activity change, negative = cytotoxic” value is -0.807% (inactive).
The same measure, in the same setting: for `C[C@@H]1CC[C@H]2[C@@H](C)C(=O)O[C@@H]3O[C@@]4(C)CC[C@H]1[C@]32OO4` the value was 20.7% (inactive); for `CC1(C)CC/C(=C/c2ccc(Cl)cc2)C1(O)Cn1cncn1` (stereo not given), -9.04% [at 92.7 µM] (inactive); for `CCCCOC(=O)c1ccccc1C(=O)OCc1ccccc1`, 17% [at 92.7 µM] (inactive).
For the compound `Oc1ccc2c3c1O[C@H]1c4[nH]c5c(c4C[C@@]4(O)[C@@H](C2)N(CC2CC2)CC[C@]314)C[C@@]1(O)[C@H]2Cc3ccc(O)c4c3[C@@]1(CCN2CC1CC1)[C@H]5O4`, the “activity change, negative = cytotoxic” value was 11.5% (inactive).
Consider `CC[C@H]1C=CC=CC[C@@H](C)[C@H](O)[C@@](C)(O)C(=O)[C@@H](C)[C@H](O)[C@@H](C)C(=O)[C@@H](C)[C@H](O)[C@@H](C)C=CC(=O)O[C@@H]2[C@@H](C)[C@H](CC1)O[C@]1(CC[C@H](C)[C@H](C[C@@H](C)O)O1)[C@H]2C`, for which the Potency is 26.4 µM (active).
On to `CCCCCCCCCC(CC)c1ccc(S(=O)(=O)O)cc1` (stereo not given), for which the “activity change, negative = cytotoxic” value was 18.7% [at 92.7 µM] (inactive).
Still for that read-out and setting: with `CCC(=O)O[C@@H]1C=C2CCC3C(CCC4(C)C3CC[C@@H]4OC(=O)CC)C2CC1` (stereo not given in full) the figure was 17.1% (inactive); with `C[C@](O)(COc1ccc(C#N)cc1)C(=O)Nc1ccc(C#N)c(C(F)(F)F)c1`, -1.63% (inactive).
With `CCOP(=O)(OCC)C(C)NC(=O)N(CCCl)N=O` (stereo not given), the “activity change, negative = cytotoxic” value was 9.23% (inactive).
As to `CC(C)(O)C(=O)Nc1ccc([N+](=O)[O-])c(C(F)(F)F)c1`, the “activity change, negative = cytotoxic” value is -29.2% (inactive).
On the same count and under the same terms, with `Cc1cc(O)ccc1Cl` the figure was 11.6% (inactive); with `C#CC1(O)CCC2C3CCC4=CC(=O)CCC4(C)C3CCC21C` (stereo not given), -11.4% (inactive).
